ClpP mod = qHTS Assay for Activators of ClpP; ATP-dependent Clp protease proteolytic subunit (Bacillus subtilis (strain 168)), P80244; Potency, µM (series often up to 57.5 µM), for the others: at the highest dose activity change, negative = active; AID 651965, 2013; purified B. subtilis ClpP, FRET peptide cleavage, 20 min; actives 1.9% (n = 340,000); active means well fitted falling curve with a large enough effect; inconclusive means small, poorly fitted or top-dose-only effect; inactive means no such curve, though single readings can be large or run the other way; further: potency means the concentration at half of the fitted maximal effect; the source files actives as falling curves though it sought activators and does not explain the sign; nearly all actives have a fitted effect of over 65% in size
Target sequence (P80244 whole entry, looked up): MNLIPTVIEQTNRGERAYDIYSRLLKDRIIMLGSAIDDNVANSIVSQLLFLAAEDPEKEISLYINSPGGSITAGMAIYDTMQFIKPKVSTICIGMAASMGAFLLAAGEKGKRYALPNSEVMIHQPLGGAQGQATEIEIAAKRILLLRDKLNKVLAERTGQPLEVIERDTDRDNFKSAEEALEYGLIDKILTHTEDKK
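Buffer: 100 mM Tris/HCl pH8, 100 mM KCl, 0.05% low protease BSA, 2.5% glycerol, 0.01% Tween-20. ClpP 10 microg/mL final; 20 min RT; delta FRET normalized to ADEP and DMSO controls.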
B2AR arrestin = agonists driving beta-arrestin recruitment to human beta2-adrenergic receptor; P07550; beta-arrestin recruitment to beta2AR, cell-based reporter; Potency, µM (series often up to 46.1 µM), for inactives: at the top dose activation, most hits filed as activators; actives 0.02% (n = 330,000); AID 492947;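 further: potency means the concentration at half of the fitted maximal effect; 0% = DMSO controls and full agonism = EC100 isoproterenol or metaproterenol; nearly all actives have a fitted effect of over 65% in size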
Target sequence (P07550 whole entry, looked up): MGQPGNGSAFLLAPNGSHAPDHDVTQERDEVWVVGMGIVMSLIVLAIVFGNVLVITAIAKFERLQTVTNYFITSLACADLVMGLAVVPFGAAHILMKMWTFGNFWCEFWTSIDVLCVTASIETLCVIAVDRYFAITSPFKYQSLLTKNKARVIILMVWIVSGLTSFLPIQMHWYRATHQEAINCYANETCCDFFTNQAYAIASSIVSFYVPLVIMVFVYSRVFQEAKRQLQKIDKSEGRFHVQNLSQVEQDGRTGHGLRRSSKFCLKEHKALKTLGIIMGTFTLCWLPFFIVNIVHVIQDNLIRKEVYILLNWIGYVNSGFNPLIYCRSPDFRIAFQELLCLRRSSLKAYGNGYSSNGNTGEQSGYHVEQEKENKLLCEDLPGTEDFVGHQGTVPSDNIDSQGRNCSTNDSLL
Mito fusion yeast = inhibitors of mitochondrial division or activators of mitochondrial fusion. S. cerevisiae fusion-defective mutant growth rescue, CellTiterGlo 48 h. Potency, µM (titrated, usually from 46.1 µM), for inactives: at the highest dose growth rescue (activation), usual class: activators. actives 0.23% (n = 320,000). AID 485298; further: potency means the concentration at half of the fitted maximal effect; % of control where 0% means no effect; nearly all actives have a fitted effect of over 45% in size
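Growth-rescue viability read-out: after 48 h at the non-permissive 37C in glycerol/ethanol YPEG, yeast mitochondrial fusion mutants are measured by CellTiterGlo luminescence; compounds (23 nl pinned per well) restoring growth score as division inhibitors or fusion activators.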
p53 reactivator = mutant p53 re-activation in reporter cells; AID 504706; actives 0.063% (n = 320,000); Potency, µM (titrated, usually from 92.2 µM), for the others: top-dose activity change, positive = activation, actives largely listed as activators; H1299 p53-A138V BP100-luciferase reporter, luminescence, 24 h; further: potency means the concentration at half of the fitted maximal effect; % of control where 0% means no effect; nearly all actives have a fitted effect of over 45% in size
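H1299 (p53-null), stable ts p53-A138V + BP100-Luc; 1000 cells/well, Opti-MEM/10% FBS; cpd 4 pt, 1:5; 24 h, 37 deg C, 5% CO2; detection reagent 10 min RT; luminescence.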
Giardia killer = kills Giardia lamblia; Giardia lamblia trophozoite viability; activity change, % at 7.66 µM, hits read low; actives 0.15% (n = 340,000); AID 540267; in the data active means activity change below about -80%; inconclusive means between about -30% and that limit;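 further: parasites exposed to compound for two days anaerobically before the ATP read; on the % scale 0 is the no-effect control and ±100 the full control effect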
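Trophozoites 100 cells/well + cpd; 48 hrs, 37 deg C, anaerobic. ATPLite 1-Step added, 15-30 min RT, luminescence read (ATP-based viability).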
uPA generation = cell surface uPA generation inhibition; AID 540303; actives 0.31% (n = 330,000); Potency, µM (top dose mostly 38.3 µM), for the others: at the top dose activity change, negative = inhibition, most hits filed as inhibitors; cell surface uPA generation assay, qHTS; active means well fitted inhibition curve with a large enough effect; inconclusive means small, poorly fitted or top-dose-only effect; inactive means no such curve, though single readings can be large or run the other way; tested in mouse RAW 264.7 cells; further: potency means the concentration at half of the fitted maximal effect; on the % scale 0 is the no-effect control and ±100 the full control effect; nearly all actives have a fitted effect of over 55% in size
An asterisk follows results filed as active. This is a sample that favours compounds with a hit; in the whole collection about 2.1% have one here. Unless noted, the call rests on the fitted dose curve; in most records, active means well fitted curve in the direction sought with a large enough effect; inconclusive means small, poorly fitted or top-dose-only effect, or another doubt; inactive means no such curve, though single readings can be large; an effect the other way counts as inactive or inconclusive.

Results for COc1ccccc1N1CCN(c2nc(C)nc3c2oc2ccccc23)CC1 ?
ClpP mod: 32µM*; B2AR arrestin: -1%; Mito fusion yeast: 12%; p53 reactivator: 19%; Giardia killer: 21

Results for OCCOCCNc1ncnc2c1cnn2-c1ccccc1 ?
ClpP mod: inconclusive; B2AR arrestin: 0%; Mito fusion yeast: -4%; p53 reactivator: 14%; Giardia killer: 3; uPA generation: -5%

What do the screens show for `CC(C)CN(CC(C)C)c1ccc(/C=C/c2nc3ccccc3s2)cc1`?
ClpP mod: -3%

Results for Cc1ccc(CCNC(=O)c2cn(C)c3ccc(S(=O)(=O)N4CCCCC4)cc3c2=O)cc1 ?
ClpP mod: -1%

Results for Fc1ccc2nc(Nc3ccccc3)sc2c1 ?
ClpP mod: 11µM*; B2AR arrestin: 0%; Mito fusion yeast: 17%; p53 reactivator: inconclusive; Giardia killer: -17; uPA generation: 4%

How did Cc1ccc(Cn2c(CNS(=O)(=O)c3ccc(Cl)s3)nc3cccnc32)cc1 do in these assays?
ClpP mod: 2%

How did CC(=O)C1CCC2C3CCC4=CC(=O)C=CC4(C)C3C(=O)CC12C (centres undefined) do in these assays?
Giardia killer: 17; uPA generation: -2%

What do the screens show for `CCCSc1ncc(Cl)c(C(=O)Nc2nc3ccc(C)cc3s2)n1`?
ClpP mod: 2%

How did CCOC(=O)c1c(NC(=O)c2cccs2)sc(CC)c1-c1cccs1 do in these assays?
ClpP mod: 32µM*; B2AR arrestin: 0%; Mito fusion yeast: 1%; p53 reactivator: -1%; Giardia killer: -15; uPA generation: -5%

How did CC(C)(C)c1cc(NCCCn2ccnc2)n2ncc(-c3ccccc3)c2n1 do in these assays?
B2AR arrestin: -1%; Mito fusion yeast: -32%; p53 reactivator: 11%; Giardia killer: 19; uPA generation: 2%

How did CCCCn1c2ccccc2c2nnc(SCC(=O)Nc3ccc(NC(C)=O)cc3)nc21 do in these assays?
ClpP mod: -3%

How did COc1ccccc1C(=O)NC(=O)Nc1ccc(-c2cc(C(F)(F)F)nn2-c2ccccc2)cc1 do in these assays?
ClpP mod: 0%

Results for CS(=O)(=O)Nc1ccccc1C(=O)NC1CC2CCC1C2 (centres undefined) ?
ClpP mod: 35µM*; B2AR arrestin: 0%; Mito fusion yeast: 1%; p53 reactivator: -8%; Giardia killer: 0

What do the screens show for `Cc1ccc(Cl)cc1N1CCN(C(=O)CSc2ccsc2[N+](=O)[O-])CC1`?
ClpP mod: 28µM*; B2AR arrestin: 0%; Mito fusion yeast: 5%; p53 reactivator: -2%; Giardia killer: -8; uPA generation: 1%

What do the screens show for `COC(=O)c1c(NC(=O)c2ccc(C)o2)sc2c1CCCCC2`?
ClpP mod: 32µM*; B2AR arrestin: 0%; Mito fusion yeast: inconclusive; p53 reactivator: inconclusive; Giardia killer: -3; uPA generation: 6%

Results for CC(C)Oc1ccc(CNC(=O)CCCn2c(=O)c3cccn3c3cccnc32)cc1 ?
ClpP mod: 4%

How did CC(C)C[C@H]1COc2cc(Br)ccc2S(=O)(=O)N1 do in these assays?
ClpP mod: 2%

Results for O=S(=O)(c1ccccc1)n1ccc(-c2cnc(-c3ccccc3)s2)n1 ?
ClpP mod: 14µM*; B2AR arrestin: 0%; Mito fusion yeast: -4%; p53 reactivator: 18%; Giardia killer: 20; uPA generation: -1%

What do the screens show for `CN(c1ccc(C(=O)NCc2cccs2)cc1)S(=O)(=O)c1ccccc1`?
ClpP mod: 0%; B2AR arrestin: 0%; Mito fusion yeast: 3%; p53 reactivator: 7%; Giardia killer: 6; uPA generation: 2.2µM*

How did Cc1ccc(S(=O)(=O)NCCC(=O)N2CCC(Cc3ccccc3)CC2)cc1 do in these assays?
ClpP mod: 1%; B2AR arrestin: 0%; Mito fusion yeast: -5%; p53 reactivator: 1%; Giardia killer: -8; uPA generation: 2%

Results for Cc1ncc(CO)c(/C=N/NC(=O)c2ccc(O)cc2)c1O ?
ClpP mod: inconclusive; B2AR arrestin: -1%; Mito fusion yeast: -3%; p53 reactivator: 14%; Giardia killer: -5; uPA generation: -3%

Results for COc1ccccc1C(=O)N/N=C(\C)c1ccc(NC(=O)C2CC2)cc1 ?
ClpP mod: 28µM*; B2AR arrestin: -2%; Mito fusion yeast: -8%; p53 reactivator: -5%; Giardia killer: -4; uPA generation: -12%

Results for COC(=O)C1=C(C)NC(C)=C(C(=O)OC(C)(C)CN(C)CCC(c2ccccc2)c2ccccc2)C1c1cccc([N+](=O)[O-])c1 (centres undefined) ?
Mito fusion yeast: 0.65µM*

How did COc1ccc2[nH]c(=O)c(CNC3CCCCC3)cc2c1 do in these assays?
ClpP mod: 16µM*; B2AR arrestin: 0%; Mito fusion yeast: -5%; p53 reactivator: -4%; Giardia killer: -4; uPA generation: -2%

Results for CCN(C(=O)CSc1nc(-c2ccccc2)c(-c2ccccc2)[nH]1)C1CCS(=O)(=O)C1 (centres undefined) ?
ClpP mod: 25µM*; B2AR arrestin: 0%; Mito fusion yeast: -1%; p53 reactivator: -9%; Giardia killer: -12; uPA generation: -4%

How did CCCCN(C)C(=O)C1CCCN(S(=O)(=O)c2ccc3c(c2)CC(C)N3C(=O)C2CC2)C1 (centres undefined) do in these assays?
ClpP mod: 1%; B2AR arrestin: 0%; Mito fusion yeast: 1.1µM*; p53 reactivator: -4%; Giardia killer: -15; uPA generation: -8%

How did Cc1ccc(NC(=O)c2ccccc2F)nc1 do in these assays?
ClpP mod: 16µM*; B2AR arrestin: 0%; Mito fusion yeast: 2%; p53 reactivator: 15%; Giardia killer: -7; uPA generation: -7%

What do the screens show for `Cc1nc2sc(C)c(C)c2c(=O)[nH]1`?
ClpP mod: -1%; B2AR arrestin: -3%; Mito fusion yeast: 3%; p53 reactivator: -4%; Giardia killer: 50; uPA generation: 2%

Results for Cc1ccc(C(=O)Nc2ccc3oc(-c4ccc(C(C)(C)C)cc4)nc3c2)cc1 ?
ClpP mod: -4%

How did Cc1ccc(C)c(Nc2nc3c(S(=O)(=O)c4ccc(Br)cc4)nnn3c3ccsc23)c1 do in these assays?
ClpP mod: 28µM*

Results for COc1ccc(N2CC(NC(=O)/C=C\c3ccccc3)CC2=O)cc1 (centres undefined) ?
ClpP mod: -1%

Source: PubChem (National Center for Advancing Translational Sciences (NCATS))
